The record followed here is PubChem BioAssay AID624246 (National Center for Advancing Translational Sciences (NCATS), 2012).

The campaign covered roughly 370,000 compounds. About 100 (0.027%) were called active. This is one part of a sample in which actives are shown more often than they occur. Calls come from the whole dose curve; as a rule, active = well fitted inhibition curve with a large enough effect in the polarisation, with a control signal flat; inconclusive = small, poorly fitted or top-dose-only effect, or effect the other way, or a change in a side signal; inactive = no such curve, though single readings can be large or run the other way; the % refers to the polarisation.
Potency is the fitted concentration of half-maximal effect.

Transcriptional regulator ERG (Homo sapiens), sequence (P11308 whole entry, looked up, the tested form may be a part): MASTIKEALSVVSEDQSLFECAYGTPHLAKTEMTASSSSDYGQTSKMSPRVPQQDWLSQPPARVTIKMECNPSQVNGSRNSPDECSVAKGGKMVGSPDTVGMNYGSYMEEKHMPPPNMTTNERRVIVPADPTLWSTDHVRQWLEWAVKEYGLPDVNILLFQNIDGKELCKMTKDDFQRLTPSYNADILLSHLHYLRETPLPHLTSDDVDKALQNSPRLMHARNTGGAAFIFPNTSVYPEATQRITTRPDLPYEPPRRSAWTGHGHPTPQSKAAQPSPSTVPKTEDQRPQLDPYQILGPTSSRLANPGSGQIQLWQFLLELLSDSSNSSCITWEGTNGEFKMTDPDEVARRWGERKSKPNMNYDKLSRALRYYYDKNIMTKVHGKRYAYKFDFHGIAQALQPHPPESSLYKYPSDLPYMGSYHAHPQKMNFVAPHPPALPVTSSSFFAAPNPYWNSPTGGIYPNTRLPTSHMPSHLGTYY

The target in this test is Transcriptional regulator ERG (Homo sapiens) (UniProt P11308). Nature of the test: qHTS for Small Molecule Inhibitors of the ERG Ets/DNA interaction. For FP activity, negative = inhibition: % of control where 0% means no effect. The following applies: fluorescence polarization, His-ERG Ets domain / labelled DNA; series mostly up to 76.9 µM; FP activity, negative = inhibition: at the top concentration. The source says:
The Ets family of proteins is a family of ~30 conserved transcription factors defined by the presence of an ~85 amino acid domain referred to as the Ets domain, which mediates sequence-specific DNA binding to a core DNA element GGAA/T.The Ets family member ERG has been linked to several neoplasms. […] More extensive studies of the effects of over-expression of ERG in prostate cells have recently been carried out and have shown that over-expression of ERG results in increased invasion. […] We will carry out a high throughout screen to identify inhibitors of the interaction between ERG and DNA using a fluorescence polarization (FP) assay with a His-tagged ERG Ets domain and fluorescently-labeled DNA probes to develop small molecule inhibitors of this interaction as probes to test this hypothesis and lay the groundwork for the development of targeted therapies against ERG. NIH Molecular Libraries Probe Production Network [MLPCN] NIH Chemical Genomics Center [NCGC] Grant: NS066464 PI Name: John Bushweller, University of Virgina
1.5 ul of protein solution (1 uM ERG domain in 300mM KCl, 50mM Tris-HCl, 1mM EDTA, 1mM DTT, pH 7.5); 20 nl Control plate and compound library plate; 1.5 ul mixture of 5 nM Fluorescein-DNA and 100nM Texas-615-DNA solution in same buffer as above solution; measure fluorescence polarization sequentially for fluorescein (Excitation = 480 nm, Emission = 535s, 535p nm) and Texas red (Excitation = 555 nm, Emission = 632s, 632p nm).
For `CCOc1ccccc1NC(=O)CN1CCN(S(=O)(=O)c2ccc(Br)cc2)CC1`, the “FP activity, negative = inhibition” value was 2.57% (inactive).

On to `Cc1cc(N2CCCC2)ccc1NC(=O)COc1ccc(Cl)cc1`, for which the “FP activity, negative = inhibition” value is 47.5% (inactive).

Turning to `COC(=O)c1cc(S(=O)(=O)N2CCN(c3cc(Cl)ccc3C)CC2)c[nH]1`, the “FP activity, negative = inhibition” value is -1.55% (inactive).

As for `CCOc1cccc(CC(=O)N2CCc3c([nH]c4ccccc34)C2c2ccc(F)cc2)c1OCC` (stereo unspecified), the “FP activity, negative = inhibition” value is 1.73% (inactive).

Take `CC1=C(C(=O)OCC(C)C)C(c2ccc(OCc3ccccc3)cc2)N2C(=O)CCSC2=N1` (stereo unspecified): the “FP activity, negative = inhibition” value was -0.84% (inactive).

Take `CCOC(=O)c1scc(-c2ccccc2)c1S(=O)(=O)Nc1ccccc1F`: the “FP activity, negative = inhibition” value is 3.67% (inactive).

In the case of `CC(=O)Nc1ccc(NC(=O)CCCc2nc(-c3ccc(C(C)(C)C)cc3)no2)cc1`, the “FP activity, negative = inhibition” value is 3.14% (inactive).

Turning to `Cc1ccc(NC(=O)c2nc(S(=O)(=O)Cc3cccc(C)c3)ncc2Cl)cc1`, the “FP activity, negative = inhibition” value is 1.14% (inactive).

As for `COC(=O)c1scc(-c2ccccc2)c1S(=O)(=O)Nc1ccccc1`, the “FP activity, negative = inhibition” value is 0.898% (inactive).

For the compound `CCCc1nn2c(=O)cc(COC(=O)c3ccc(NC(=O)COc4ccc(F)cc4)cc3)nc2s1`, the “FP activity, negative = inhibition” value was 3.44% (inactive).

As for `CCC1(C)CC(=O)c2c(ccc3oc(C(=O)Nc4ccc(C(C)=O)cc4)c(C)c23)O1` (stereo unspecified), the “FP activity, negative = inhibition” value was -5.73% (inactive).

Take `Cc1ccc(-c2cc(C(F)(F)F)c(C#N)c(SCC(=O)Nc3ccccc3)n2)cc1`: the “FP activity, negative = inhibition” value was -0.0269% (inactive).

As for `Cc1ccccc1C(=O)NCc1nc(-c2ccc(Cl)cc2)no1`, the “FP activity, negative = inhibition” value is -2.03% (inactive).

Consider `CCN(CC)CCCC(C)n1c2nc(=O)[nH]c(=O)c-2nc2cc(Cl)ccc21` (stereo unspecified), for which the Potency was 35.5 µM (active).

In the case of `CCOc1ccccc1CNC(=O)c1ccc(-n2c(C)cc3c2CCC(C)C3)cc1` (stereo unspecified), the “FP activity, negative = inhibition” value is 5.18% (inactive).

For the compound `COc1cc(NC(=O)Cn2nc(-c3ccc(C)c(C)c3)ccc2=O)cc(OC)c1`, the “FP activity, negative = inhibition” value was 4.13% (inactive).

Regarding `CSc1ncc(Cl)c(C(=O)Nc2ccc(S(=O)(=O)N3CCCC(C)C3)cc2)n1` (stereo unspecified), the “FP activity, negative = inhibition” value is 0.507% (inactive).

Consider `Cc1c(NC(=O)Nc2ccc(F)c(Cl)c2)c(=O)n(-c2ccccc2)n1C`, for which the “FP activity, negative = inhibition” value is -5.55% (inactive).

As for `CCN(CCCNC(=O)c1cc(Nc2ccc(OC)cc2)nc2ccccc12)c1cccc(C)c1`, the “FP activity, negative = inhibition” value was 11.4% (inactive).

Take `Cc1ccc(Cl)cc1NC(=O)CCC(=O)N1CC(C)Sc2ccccc21` (stereo unspecified): the “FP activity, negative = inhibition” value is 3.77% (inactive).

As for `Cc1cc(O)c(C(c2ccccc2)N2CCN(c3ccccc3F)CC2)c(=O)n1Cc1ccco1` (stereo unspecified), the “FP activity, negative = inhibition” value was -1.43% (inactive).

For `COC(=O)c1sccc1S(=O)(=O)N(CC(=O)Nc1ccc(C)c(F)c1)c1ccc(C)c(C)c1`, the “FP activity, negative = inhibition” value was 2.23% (inactive).

`CCOC(=O)c1ccc2c(c1)N(Cc1cccc(OC)c1)C(=O)c1ccccc1S2(=O)=O`: the “FP activity, negative = inhibition” value is -4.86% (inactive).

Take `COc1ccccc1CNC(=O)CCCn1c(=O)c2ccccc2n(CC(=O)Nc2ccc(C)cc2Cl)c1=O`: the “FP activity, negative = inhibition” value is 9.36% (inactive).

In the case of `O=C(CSc1oc(-c2ccco2)nc1S(=O)(=O)c1ccccc1)c1ccc(Cl)cc1`, the “FP activity, negative = inhibition” value was -11.3% (inactive).

For `CCCn1c(NCc2ccc(N(CC)CC)cc2)nc2ccccc21`, the “FP activity, negative = inhibition” value is -3.75% (inactive).
